TDP1 cell CPT: growth inhibition of DT40 Tdp1-/-;hTDP1 cells with camptothecin (screen for TDP1 inhibitors); chicken DT40 Tdp1-/-;hTDP1 cells + 20 nM CPT, ATP luminescence, 48 h; Potency, µM (doses to about 46.2 µM), inactives show at the highest dose activity change, negative = growth inhibition, most hits filed as inhibitors; 12% of 420,000 active; also: nearly all actives have a fitted effect of over 55% in size
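Cell growth measured by CellTiter-Glo luminescence after a minimum 48 h, 37 C compound exposure with 20 nM CPT in Tdp1-knockout DT40 cells stably expressing hTDP1, seeded 400/well; qHTS titration format.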
RORg inh: inhibitors of mouse ROR gamma transcriptional activity. P51450. Drosophila S2 Gal4-RORgamma UAS-luciferase reporter, 20 h. Potency, µM (highest dose often 53.6 µM), for the others: at the highest dose activity change, negative = inhibition, most hits filed as inhibitors. 5.4% of 310,000 active; also: nearly all actives have a fitted effect of over 60% in size
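ROR gamma transcriptional activity was tracked as Gal4-UAS luciferase output in stably transfected Drosophila Schneider cells, with compound added 1 hr before 700 uM copper sulfate induction and a 20 hr ambient-temperature incubation.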
TDP1 cell noCPT: qHTS for Inhibitors of human tyrosyl-DNA phosphodiesterase 1 (TDP1): qHTS in cells in absence of CPT; 15% of 420,000 active; AID 686978, 2013; Potency, µM (titrated, usually from 46.2 µM), without a hit: top-dose activity change, negative = growth inhibition, hits mostly inhibitors; DT40 Tdp1-/- hTDP1 cells, no CPT, ATP luminescence, 48 h; also: nearly all actives have a fitted effect of over 55% in size
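Stably hTDP1-transfected Tdp1-null chicken DT40 cells were treated with library compounds minus camptothecin and grown for at least 48 hr at 37 °C, after which cellular ATP was quantified by luminescence.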
VP16 counter: counter-screen for ROR gamma inhibitors: Gal4-VP16 reporter; Drosophila S2 Gal4-VP16 UAS-luciferase, luminescence, 20 h; Potency, µM (doses to about 53.6 µM), without a hit: at the highest dose activity, negative = inhibition, hits mostly inhibitors; 3.5% of 310,000 active; AID 2546;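 also: Gal4-VP16 expression switched on by copper sulfate through the metallothionein promoter; nearly all actives have a fitted effect of over 50% in size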
ELG1 repair inh: ELG1-dependent DNA repair inhibition. HEK293T ELG1-luciferase reporter, luminescence, 16 h; DNA damage induced by 5-fluorouridine. Potency, µM (highest dose often 46.1 µM), without a hit: at the highest dose activity change, negative = inhibition, actives largely listed as inhibitors. 2.3% of 330,000 active; also: nearly all actives have a fitted effect of over 55% in size
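Step one: seed 2,000 cells per well. Step two: pin-transfer compound or DMSO alongside 5-fluorouridine. Step three: incubate 16 hr, 37 °C, 5% CO2. Step four: add ONE-Glo, wait 30 min, read luminescence.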
ALOX12 inh: inhibitors of human 12S-lipoxygenase ALOX12; purified 12hLO, xylenol orange hydroperoxide absorbance; Potency, µM (series often up to 108 µM), inactives show at the highest dose activity change, negative = inhibition, actives largely listed as inhibitors; 1.1% of 580,000 active
Target sequence (P18054 whole entry, looked up): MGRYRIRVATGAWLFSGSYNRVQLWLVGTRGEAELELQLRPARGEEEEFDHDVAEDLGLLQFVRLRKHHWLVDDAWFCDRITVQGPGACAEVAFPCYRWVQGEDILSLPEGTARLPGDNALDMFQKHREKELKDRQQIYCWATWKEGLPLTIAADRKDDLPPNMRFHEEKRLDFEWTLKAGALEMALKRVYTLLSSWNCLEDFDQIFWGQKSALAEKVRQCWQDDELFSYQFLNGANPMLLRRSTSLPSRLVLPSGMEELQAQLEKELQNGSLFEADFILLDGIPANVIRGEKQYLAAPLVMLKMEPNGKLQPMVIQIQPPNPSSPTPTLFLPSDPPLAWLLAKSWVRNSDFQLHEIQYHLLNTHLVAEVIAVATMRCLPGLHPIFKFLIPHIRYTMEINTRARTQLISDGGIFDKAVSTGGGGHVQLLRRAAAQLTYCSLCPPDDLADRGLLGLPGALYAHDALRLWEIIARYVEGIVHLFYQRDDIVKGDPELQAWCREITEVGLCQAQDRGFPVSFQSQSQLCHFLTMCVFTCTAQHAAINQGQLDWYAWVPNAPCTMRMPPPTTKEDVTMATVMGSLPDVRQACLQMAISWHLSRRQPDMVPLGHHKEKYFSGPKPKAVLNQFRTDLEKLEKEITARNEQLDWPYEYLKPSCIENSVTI
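Purified human 12hLO at 150 nM in 25 mM Hepes, 0.01% Triton X-100, pH 7.0, preincubated 15 min at room temperature with compound. Reaction started with 40 uM arachidonic acid, 30 min at room temperature. Hydroperoxide measured by Fe-xylenol orange, 573/405 nm absorbance ratio.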
An asterisk follows results filed as active; ? = inconclusive; nt = not tested or not shown. In the library only some 15% were active in any assay of this set; here they are far more common. Calls follow the shape of the dose curve; as a rule, active = well fitted curve in the direction sought with a large enough effect; inconclusive = small, poorly fitted or top-dose-only effect, or another doubt; inactive = no such curve, though single readings can be large; an effect the other way counts as inactive or inconclusive. % is scaled to controls: 0 for no effect and ±100 for the full control effect; potency is read from the fitted curve at half-maximal effect.

SMILES	TDP1 cell CPT	RORg inh	TDP1 cell noCPT	VP16 counter	ELG1 repair inh	ALOX12 inh
COc1ccc(C(CNc2ccc(S(=O)(=O)N3CCN(C)CC3)cc2[N+](=O)[O-])N(C)C)cc1 (configuration not stated)	-12%	nt	21µM*	nt	-3%	-21%
Cc1nc(NCCc2nc3ccccc3n2C)cc(C2CC(O)C2)n1 (configuration not stated)	nt	nt	nt	nt	nt	139%
COc1cc(/C=C(/C#N)C(=O)Nc2ccccc2C(F)(F)F)cc(Br)c1OC	nt	nt	nt	nt	nt	-19%
O=C(c1cnc(Cl)c(Cl)c1)N1CCC(Cc2ccccc2)CC1	3%	6%	?	-15%	-15%	3%
CCN(C(=S)Nc1cccc2ccccc12)c1ccccc1	?	nt	10µM*	nt	nt	?
CC1(C(=O)Nc2cccc3cccnc23)CCN1C(=O)CC1CC1 (configuration not stated)	-23%	nt	-17%	nt	nt	-7%
CNC(=O)c1cc[nH]c1C1CCCN(C(=O)c2ccc(C)[nH]c2=O)C1 (configuration not stated)	nt	nt	nt	nt	nt	27%
COc1ccc(CN2Cc3[nH]cnc3C[C@H]2c2nc(-c3ccc(C(F)(F)F)cc3)no2)cc1	nt	nt	nt	nt	nt	4%
COc1ccc(/C=C/C(=O)NC(=S)N2CCCCC2)cc1OC	9%	?	?	?	8%	-6%
Cc1cc(C)c(NC(=O)CN2CCC(C(=O)N3CCCC3)CC2)c(C)c1	nt	nt	nt	nt	nt	-31%
COc1ccccc1NC(=O)c1sc2nc3c(cc2c1N)CN(Cc1ccccc1)CC3	15µM*	nt	?	nt	nt	-17%
CC(=O)c1ccc(N2CCN(c3ccc(C(N)=O)cc3[N+](=O)[O-])CC2)cc1	?	-11%	?	-9%	?	-1%
C=CCN=C1NN=C(c2ccc3c(c2)OCCO3)CS1	-29%	4.5µM*	-30%	5.6µM*	?	-54%
COC(=O)[C@@]1(Cc2ccc(F)cc2)[C@H]2c3cc(C(=O)N4CCCC4)n(Cc4cc(C)n(C)n4)c3C[C@H]2CN1C(=O)c1ccccc1	21µM*	12%	16µM*	0%	nt	-46%
Cc1cc(C)n(CC(=O)NNC(=O)COc2ccc(F)cc2Br)n1	-4%	nt	-29%	nt	9%	-6%
Cc1cc(C)cc(CCC(=O)N2CCC3(CC2)C(C(=O)O)CC(=O)N3C)c1 (configuration not stated)	nt	nt	nt	nt	nt	-12%
c1ccc2c(c1)ccn2-n1ccc2ccccc21	-54%	nt	13µM*	nt	nt	nt
CCc1ccc(NC(=O)CCn2nc(C)c(S(=O)(=O)N3CCCCC3)c2C)cc1	23µM*	-2%	18µM*	-1%	-6%	0%
COc1cccc(C2c3[nH]c4ccccc4c3CCN2Cc2cnc(C)s2)c1OC (configuration not stated)	?	-19%	15µM*	0%	?	7%
NCC(c1ccccc1Cl)c1c[nH]c2ccccc12 (configuration not stated)	5.2µM*	-8%	13µM*	0%	-3%	-13%
Cc1ccc(-c2cnc(CCC(=O)NCc3ccc(F)c(C)c3)o2)cc1	nt	nt	nt	nt	nt	-1%
CCn1c2ccccc2c2cc(CN3CCN(Cc4ccc(Br)cc4)CC3)ccc21	18µM*	nt	15µM*	nt	nt	?
COCCN(C(=S)Nc1c(C)cccc1C)C(C)c1ccco1 (configuration not stated)	?	?	-24%	-6%	1%	2%
Oc1cccc(C2c3[nH]c4ccccc4c3CCN2Cc2ccoc2)c1 (configuration not stated)	-26%	7%	-25%	-16%	-9%	28%
C=CCSc1n[nH]c(-c2cccs2)n1	1%	11µM*	-3%	?	?	?
COc1ccc(Oc2ccc(/C=C/C(=O)c3ccc(O)cc3)cc2[N+](=O)[O-])cc1	?	?	15µM*	?	?	-4%

Screening results deposited in PubChem by National Center for Advancing Translational Sciences (NCATS).
